Source: PubChem
Compounds with a hit are over-represented: about 1.2% of the library has one in this group of screens.
Mtb betalactam – beta-lactam sensitization of Mtb H37Rv. M. tuberculosis H37Rv growth with meropenem, percent inhibition. inhibition, % at 25 µM. hit rate 0.27% among 330,000. AID 434955;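 also: growth measured after seven days incubation then overnight dye step; 0% = bacteria only wells and 100% = bacteria with antibiotic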
RecA intein inh – Mtb RecA intein splicing inhibition; P9WHJ3; cell-free RecA intein splicing, fluorescence; inhibition, % (test concentration not listed); hit rate 0.75% among 290,000; AID 2221; in the data active = inhibition above about 30%;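 also: 0% = vehicle wells and 100% = reference inhibitor control wells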
CCHF vOTU inh – CCHFV vOTU protease inhibition; inhibition, % at 11.5 µM; AID 651958; hit rate 0.55% among 370,000; Pep-AMC fluorescence; in the data active = inhibition above about 30%; also: 0% = vehicle wells with enzyme and 100% = no enzyme wells
UGM FP inh – Mtb UDP-galactopyranose mutase inhibition. P9WIQ1. purified UGM, fluorescence polarization probe displacement. inhibition, % at 10 µM. hit rate 0.06% among 320,000. AID 504406; in the data active = inhibition above about 10%, passing the limit was not always enough
Target sequence (P9WIQ1 whole entry, looked up): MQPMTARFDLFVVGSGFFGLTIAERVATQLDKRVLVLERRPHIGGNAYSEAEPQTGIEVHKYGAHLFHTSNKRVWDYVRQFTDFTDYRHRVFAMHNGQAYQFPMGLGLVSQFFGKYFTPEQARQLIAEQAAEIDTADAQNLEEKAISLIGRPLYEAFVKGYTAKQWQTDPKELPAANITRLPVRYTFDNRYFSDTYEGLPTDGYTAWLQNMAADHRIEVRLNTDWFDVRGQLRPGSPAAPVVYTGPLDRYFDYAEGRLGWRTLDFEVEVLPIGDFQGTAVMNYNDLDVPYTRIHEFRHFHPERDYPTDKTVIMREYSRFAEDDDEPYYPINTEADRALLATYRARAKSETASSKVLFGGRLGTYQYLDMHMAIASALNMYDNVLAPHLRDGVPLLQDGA
Rv3671c protease – Rv3671c (M. tuberculosis) protease inhibition; P9WHR9; inhibition, % at 5.96 µM; hit rate 0.048% among 320,000; AID 2606; in the data active = inhibition above about 38%;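 also: extracellular domain of Rv3671c used as enzyme; 0% = enzyme with DMSO and 100% = no enzyme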
GFP chromophore – counter-screen: blocks GFP chromophore formation | shares compounds with RecA intein inh | cell-free GFP chromophore formation, fluorescence | hit rate 83% among 2,100 | AID 434968 | EC50, µM
* = called active by the depositor; ? = inconclusive; nt = not tested or not shown. Unless noted, no rule for the calls is given here.

SMILES	Mtb betalactam	RecA intein inh	CCHF vOTU inh	UGM FP inh	Rv3671c protease	GFP chromophore
O=C(CSc1nc2ccccc2nc1N1CCCCC1)N1CCN(S(=O)(=O)c2cc(Cl)ccc2Cl)CC1	nt	nt	4	nt	nt	nt
CCc1[nH]nc2c1C(c1ccc(Br)s1)C(C#N)=C(N)O2 (stereo unspecified)	8	nt	0	-1	-7	nt
COc1ccccc1-c1cc(C(F)(F)F)nc(S(=O)(=O)CCCC(=O)N2CCCCC2C)n1 (stereo unspecified)	52	56*	7	2	-1	7.2*
CC(=O)n1cc(N(C(=O)CCl)c2ccc([N+](=O)[O-])cc2)c2ccccc21	99	90*	2	-1	10	2.3*
O=c1cc(-c2ccccc2)[nH]n1-c1ccc([N+](=O)[O-])cc1	-4	46*	nt	-4	-11	30*
COc1ccc(C(=O)C2C(c3ccc(-c4ccccc4[N+](=O)[O-])o3)NC(=O)NC2(O)C(F)(F)F)cc1 (stereo unspecified)	4	64*	1	4	-58	32*
COC(=O)[C@]12C[C@H](CC(=O)N3CCN(C(=O)c4ccco4)CC3)C(=O)N(Cc3ccc(Cl)cc3Cl)C1=C[C@H](C1CCCC1)O[C@@H]2C	nt	nt	11	nt	nt	nt
O=C1C(Cl)=C(N2CCOCC2)C(=O)N1c1cccc(Cl)c1	98	84*	0	1	-11	2.8*
CNC(=O)c1nnsc1S(=O)(=O)c1ccc(Cl)cc1	nt	40*	1	nt	nt	nt
COC(=O)c1cc(=O)c2cccc(OC)c2[nH]1	32	-11	-31	-4	8	nt
c1ccc(Nc2nc(NCc3ccco3)c3ccccc3n2)cc1	97	38*	-7	-2	-3	26*
CC1=C(Nc2ccc(C(=O)O)cc2)C(=O)c2ccccc2C1=O	0	9	5	3	3	nt
COC(=O)C1=C(C)OC(N)=C(C#N)C1c1c(C)nn(-c2ccccc2)c1Cl (stereo unspecified)	-3	5	-10	1	-10	nt
Cc1cccc(CS(=O)(=O)c2ncc(Cl)c(C(=O)Nc3c(C)cccc3C)n2)c1	3	46*	13	-3	-5	9.9*
COC(=O)C1CN(Cc2ccccc2)CCS(=O)(=O)N1Cc1cn(Cc2ccc(F)cc2)nn1 (stereo unspecified)	nt	nt	0	nt	nt	nt
O=c1cc(C2CCNCC2)[nH][nH]1	-11	87*	16	-1	-23	5.4*
CCOC(=O)CC[C@H]1CC[C@]2(CCCN(C(=O)c3ccco3)C2)O1	nt	nt	-3	nt	nt	nt
COc1ccccc1-c1cc(C(F)(F)F)nc(S(C)(=O)=O)n1	1	50*	3	0	3	31*
O=C(Nc1ccc(Cl)cc1)C1CCCN1S(=O)(=O)c1cccc2cccnc12 (stereo unspecified)	nt	nt	8	nt	nt	nt
Cc1nn(-c2ccccc2)c2c1C(c1ccc(F)cc1F)C(C#N)=C(N)O2 (stereo unspecified)	9	50*	6	-3	-11	3.9*
Cc1[nH]nc2c1C(c1cnn(C)c1)C(C#N)=C(N)O2 (stereo unspecified)	-3	76*	-2	3	5	23*
CC1=C(CC(=O)c2ccc(Cl)cc2)C(=O)c2ccccc2C1=O	4	68*	9	1	-38	11*
COc1ccccc1-c1cc(C(F)(F)F)nc(N2CCCC2)n1	2	nt	9	-1	0	nt
COc1ccc(N(C(=O)CCl)C(C(=O)NCCc2ccccc2)c2cccs2)cc1Cl (stereo unspecified)	88	77*	12	4	-2	0.96*
CC[C@H](CCCc1ccc(OC)cc1)CCC(=O)N(c1ccccc1)c1ccccc1	nt	nt	10	nt	nt	nt
C#CCNC(=O)C[C@@H]1C[C@@](CCC(=O)OCC)(C(=O)OCC)C2=CCCCN2C1=O	nt	nt	3	nt	nt	nt
O=C1OC(Nc2ncccn2)c2ccccc21 (stereo unspecified)	?	-2	-58	5	6	nt
Cc1nn(Cc2ccccc2)c2c1C(c1cccnc1)C(C#N)=C(N)O2 (stereo unspecified)	-7	73*	-5	-2	-1	13*
Cc1ccc(CNC(=O)OC(C)(C)C)c(/C=C/S(=O)(=O)NCCc2ccccc2)c1	nt	nt	26	nt	nt	nt
COCC(=O)N(C)[C@H]1C[C@H]2c3[nH]c4c(-c5ccc6c(c5)OCO6)cccc4c3CCN2C(=O)[C@H]1[C@H](C)O	nt	nt	0	nt	nt	nt
